According to PubChem BioAssay (Tox21):
Where “and” joins values, the source holds several entries; their conditions need not be identical. Identical values can stand only once. Records with an inconclusive call do not appear. Entries that show only a call come without a potency. The source holds several records for some structures; these can differ, active in one and inactive in another. Calls of active or inactive are those of the source. Unless noted, the call rests on the fitted dose curve; in most records, active means well fitted curve in the direction sought with a large enough effect in the repeat runs; inconclusive means weak or mixed curves; inactive means no such curve, though single readings can be large; an effect the other way counts as inactive or inconclusive.

Assays:
[1] = qHTS assay to identify small molecule antagonists of the glucocorticoid receptor (GR) signaling pathway - cell viability counter screen (AID 720693); further: nearly all actives have a fitted effect of over 55% in size; further: potency means the concentration at half of the fitted maximal effect
[2] = qHTS assay for identifying genotoxic compounds that show differential cytotoxicity against isogenic chicken DT40 cell lines with known DNA damage response pathways - Rev3 mutant cell line (AID 743014); further: nearly all actives have a fitted effect of over 55% in size; further: potency means the concentration at half of the fitted maximal effect
[3] = qHTS assay for identifying genotoxic compounds that show differential cytotoxicity against isogenic chicken DT40 cell lines with known DNA damage response pathways - Rad54/Ku70 mutant cell line (AID 743015); further: nearly all actives have a fitted effect of over 60% in size; further: potency means the concentration at half of the fitted maximal effect
[4] = qHTS assay to identify small molecule antagonists of the androgen receptor (AR) signaling pathway - cell viability counter screen (AID 743033; further: nearly all actives have a fitted effect of over 45% in size; further: potency means the concentration at half of the fitted maximal effect)
[5] = qHTS assay to identify small molecule antagonists of the androgen receptor (AR) signaling pathway using the MDA cell line - cell viability counter screen (AID 743041; further: nearly all actives have a fitted effect of over 45% in size)
Outline: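 R1881-driven MDA-kb2 AR-luc cells, 3,000/well, were dosed with library compounds for 16 h; cell health came from CellTiter-Fluor fluorescence in the reporter wells.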

[6] = qHTS assay to identify small molecule antagonists of the thyroid receptor (TR) signaling pathway - cell viability counter screen (AID 743064); further: nearly all actives have a fitted effect of over 50% in size; further: potency means the concentration at half of the fitted maximal effect
Outline: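 GH3.TRE-Luc rat pituitary cells carrying a TRE-luciferase reporter were treated with compound plus 1 nM T3 (final) for 23.5 h at 37 °C. Viability was then read in the same wells by CellTiter-Fluor fluorescence after a further 30 min.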

[7] = qHTS assay to identify small molecule antagonists of the thyroid receptor (TR) signaling pathway (AID 743065); further: nearly all actives have a fitted effect of over 55% in size; further: potency means the concentration at half of the fitted maximal effect
Outline: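 Antagonism measured as loss of luciferase signal in GH3 cells stably carrying a TRE-luciferase reporter, co-treated with compound and T3 (1 nM final) for 23.5 h at 37 C. Viability was read in the same well by CellTiter-Fluor.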

[8] = biological target: Androgen receptor (Homo sapiens) (UniProt P10275); test: qHTS assay to identify small molecule antagonists of the androgen receptor (AR) signaling pathway (AID 743035; active means well fitted inhibition curve with a large enough effect in the signal ratio in the repeat runs, not every such curve was filed as active; the % refers to the signal ratio)
Androgen receptor (Homo sapiens), sequence (P10275 whole entry, looked up): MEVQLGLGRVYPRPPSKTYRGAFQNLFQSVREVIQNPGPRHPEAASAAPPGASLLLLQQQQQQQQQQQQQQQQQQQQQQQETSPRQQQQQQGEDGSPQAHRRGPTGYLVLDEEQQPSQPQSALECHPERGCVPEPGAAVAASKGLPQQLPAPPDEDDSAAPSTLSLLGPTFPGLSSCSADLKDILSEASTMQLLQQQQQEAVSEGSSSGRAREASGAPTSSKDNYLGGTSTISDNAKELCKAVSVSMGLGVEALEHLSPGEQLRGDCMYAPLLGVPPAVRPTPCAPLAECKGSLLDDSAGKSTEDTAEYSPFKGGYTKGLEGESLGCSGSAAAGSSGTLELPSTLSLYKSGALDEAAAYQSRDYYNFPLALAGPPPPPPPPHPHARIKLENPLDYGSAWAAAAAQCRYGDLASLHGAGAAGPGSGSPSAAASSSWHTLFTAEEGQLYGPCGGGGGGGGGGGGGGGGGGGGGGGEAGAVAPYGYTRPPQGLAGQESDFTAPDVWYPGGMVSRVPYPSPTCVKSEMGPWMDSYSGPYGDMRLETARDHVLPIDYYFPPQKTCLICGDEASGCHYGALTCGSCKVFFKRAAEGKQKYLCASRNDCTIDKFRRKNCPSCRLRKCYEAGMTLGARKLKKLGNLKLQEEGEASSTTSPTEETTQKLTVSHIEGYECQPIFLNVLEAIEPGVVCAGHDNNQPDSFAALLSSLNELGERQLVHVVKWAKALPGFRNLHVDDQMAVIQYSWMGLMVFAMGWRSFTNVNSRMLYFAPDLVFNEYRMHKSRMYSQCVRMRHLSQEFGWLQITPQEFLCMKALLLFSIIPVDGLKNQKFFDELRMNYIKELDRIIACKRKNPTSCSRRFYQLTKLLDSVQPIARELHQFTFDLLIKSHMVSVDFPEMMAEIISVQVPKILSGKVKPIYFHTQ
Outline: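 Antagonism is scored as loss of R1881-driven beta-lactamase reporter expression in HEK293 cells carrying the reporter under a UAS element, after 16 h co-treatment at 37C and a 2 h room-temperature FRET substrate read.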

[9] = biological target: Androgen receptor (Homo sapiens) (UniProt P10275); test: qHTS assay to identify small molecule agonists of the androgen receptor (AR) signaling pathway (AID 743036; active means well fitted activation curve with a large enough effect in the signal ratio in the repeat runs, with a control signal flat, not every such curve was filed as active; the % refers to the signal ratio)
Outline: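 HEK293 cells stably carrying a UAS-driven beta-lactamase reporter (GeneBLAzer AR-UAS-bla-GripTite) were plated at 2,000 cells/well, rested 4 h at 37C, then exposed to compounds in DMSO for 16 h. LiveBLAzer B/G FRET substrate was added for 2 h at room temperature; fluorescence read.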

Row | SMILES | Potency [1] | Potency [2] | Potency [3] | Potency [4] | Potency [5] | Potency [6] | Potency [7] | outcome [8] | outcome [9]
1 | CCCCC(CC)COC(=O)CCCCCCCC(=O)OCC(CC)CCCC (stereo not given) | inactive | inactive | inactive | inactive | inactive | inactive | inactive | – | –
2 | CC[Si](OC(C)=O)(OC(C)=O)OC(C)=O | inactive | inactive | inactive | inactive | inactive | – | inactive | – | –
3 | CCCCNC(N)=O | inactive | inactive | inactive | inactive | inactive | – | inactive | – | –
4 | CC#C[C@]1(O)CC[C@H]2[C@@H]3CCC4=CC(=O)CCC4=C3[C@@H](c3ccc(N(C)C)cc3)C[C@@]21C | 5.35 µM (active) | 9.44 µM (active) and 48.6 µM (active) | 5.96 µM (active) and 21.7 µM (active) | – | – | 9.44 µM (active) and 34.4 µM (active) | 4.73 µM (active) and 24.3 µM (active) | – | –
5 | OC1CCCC1 | inactive | inactive | inactive | inactive | inactive | inactive | inactive | – | –
6 | Oc1ccc2ccccc2c1N=Nc1ccccc1 | inactive | inactive | inactive | inactive | inactive | inactive and 54.5 µM (active) | inactive | – | –
7 | Clc1cc(Cl)c(Cl)cc1Cl | inactive | inactive | inactive | inactive | inactive | inactive | inactive | – | –
8 | O=[N+]([O-])c1cccc(Cl)c1 | inactive | inactive | inactive | inactive | inactive | – | inactive | – | –
9 | O=C(c1ccc(O)cc1)c1ccc(O)cc1O | inactive | inactive | – | inactive | inactive | – | inactive | – | –
10 | CC1COc2ccccc2N1C(=O)C(Cl)Cl (stereo not given) | inactive | 30.6 µM (active) and 24.3 µM (active) | 61 µM (active) and 38.5 µM (active) | inactive | – | 9.67 µM (active) and 19.3 µM (active) | 8.62 µM (active) and 15.3 µM (active) | – | –
11 | O=[N+]([O-])c1cc(N(CCO)CCO)ccc1NCCO | inactive | – | – | inactive | – | – | – | inactive | inactive
12 | S=c1nc[nH]c2nc[nH]c12 | inactive | 53.1 µM (active) | inactive | 5.36 µM (active) | inactive | inactive | inactive | – | –
13 | CC1=C(CC(=O)O)c2cc(F)ccc2/C1=C\c1ccc(S(C)=O)cc1 (stereo not given) | inactive | 6.86 µM (active) | inactive and 24.3 µM (active) | inactive | inactive | – | inactive | – | –
14 | O=C1O[C@H](CO)[C@@H](O)[C@H](O)[C@H]1O | inactive | inactive | inactive | inactive | inactive | – | – | – | –
15 | CNC[C@H](O)[C@@H](O)[C@H](O)[C@H](O)CO | inactive | inactive | inactive | inactive | inactive | – | inactive | – | –
